# PTHR1 ag = agonists of human PTHR1 parathyroid hormone receptor | HEK293 GP2 PTHR1 cells, GloSensor cAMP luminescence, 1 h | Q03431 | actives 0.075% (n = 410,000) | Potency, µM (series often up to 115 µM), hits mostly activators | AID 743266; note: nearly all actives have a fitted effect of over 55% in size
# Target sequence (Q03431 whole entry, looked up): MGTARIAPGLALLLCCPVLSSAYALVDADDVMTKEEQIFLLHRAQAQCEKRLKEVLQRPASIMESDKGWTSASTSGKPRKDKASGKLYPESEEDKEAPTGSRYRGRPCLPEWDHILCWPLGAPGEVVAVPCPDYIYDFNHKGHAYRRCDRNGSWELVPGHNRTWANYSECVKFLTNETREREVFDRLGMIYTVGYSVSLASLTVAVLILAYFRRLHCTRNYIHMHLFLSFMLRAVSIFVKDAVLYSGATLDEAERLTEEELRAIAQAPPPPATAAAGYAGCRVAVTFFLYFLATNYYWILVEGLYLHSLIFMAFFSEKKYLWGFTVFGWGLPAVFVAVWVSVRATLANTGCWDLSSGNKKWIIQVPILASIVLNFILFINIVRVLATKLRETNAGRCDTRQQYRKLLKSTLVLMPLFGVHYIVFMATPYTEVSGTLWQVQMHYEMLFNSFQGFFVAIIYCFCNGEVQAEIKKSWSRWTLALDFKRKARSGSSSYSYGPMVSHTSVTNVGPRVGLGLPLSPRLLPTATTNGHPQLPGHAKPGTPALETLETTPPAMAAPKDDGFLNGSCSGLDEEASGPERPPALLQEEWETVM
#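 HEK-293-derived GP2 cells expressing PTHR1 and a GloSensor cAMP reporter, 3,000/well, plated overnight, given luciferin plus IBMX (each 0.5 mM as added) for 1 h at 37 °C, then compound for 1 h at 37 °C. Luminescence was read after 15 min at room temperature.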
# GLP1R cytotox = cytotoxicity in counter-screen for GLP-1R inverse agonists | HEK293 cAMP-luciferase reporter cells, luminescence, 24 h | Potency, µM (series often up to 38.3 µM), actives largely listed as inhibitors | actives 0.13% (n = 410,000) | AID 624418;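 note: loss of luciferase light is scored as toxicity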
#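 Compound-treated cells are incubated 24 hr at 37 deg C under 5% CO2 after a 12 hour attachment period, then luciferase detection reagent is added and luminescence is measured following 12 min at room temperature; lowered signal indicates toxicity.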
# GLP1R ag = agonists of human GLP-1 receptor; Potency, µM (top dose mostly 45.6 µM), usual class: activators; P43220; HEK293 GLP-1R CRE-luciferase, luminescence, 4-6 h; cells express a hypersensitive GLP-1R form; actives 0.007% (n = 380,000)
# GLP-1R inv ag = acts as inverse agonist at human GLP-1 receptor | HEK293 GLP-1R CRE-luciferase, luminescence, 24 h; GLP-1R form is constitutively active | AID 624417 | actives 1.6% (n = 410,000) | Potency, µM (titrated, usually from 38.3 µM), most hits filed as inhibitors; note: nearly all actives have a fitted effect of over 55% in size
#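 HEK293 cells stably co-expressing constitutively active GLP-1R and a cAMP-responsive luciferase reporter were seeded in DMEM with 10% Nu serum, given compounds after 12 h, and incubated 24 h at 37 deg C. Luminescence was then read.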
# TSHR antagonist = blocks TSH signaling through the human TSH receptor; AID 504810; TSHR-expressing cells, TSH-stimulated cAMP HTRF, 2 h; hits give low values; P16473; actives 0.2% (n = 330,000); activity change, negative = inhibition, % at 11.5 µM;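 active = activity change below a set negative limit, meaning inhibition stronger than a set level, cut at about -70% in these data; inconclusive = activity change between two set negative limits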
#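 Cell-based HTRF cAMP assay; TSHR cells + compound, TSH EC80 (4nM final), 2 h, 37 deg C. Lysis with anti-cAMP cryptate and cAMP-d2, 30 min RT, read 665/620 nm.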
# A number is an active result; – = inactive; ? = inconclusive; · = not tested or not shown. Sampled rows, rich in hits. Any-hit rate of the full collection: about 1.8%. Unless noted, calls come from the whole dose curve; as a rule, active = well fitted curve in the direction sought with a large enough effect; inconclusive = small, poorly fitted or top-dose-only effect, or another doubt; inactive = no such curve, though single readings can be large; an effect the other way counts as inactive or inconclusive.
SMILES,PTHR1 ag,GLP1R cytotox,GLP1R ag,GLP-1R inv ag,TSHR antagonist
CCOc1ccc(CN2CCN(Cc3ccc4c(c3)c3ccccc3n4CC)CC2)cc1,–,–,·,6.3µM,·
OCCN(CCO)c1cc2c3ccccc3ccc2c2ccccc12,–,–,–,10µM,·
NC(=S)N/N=C/c1ccc2ccccc2c1,–,3.2µM,–,5.6µM,–
COCCNC(=O)CCn1c(=O)c2cc(OC)c(OC)cc2n(CC(=O)Nc2ccccc2OC)c1=O,–,–,·,–,·
O=C1N(c2ccccc2)C(c2ccc(Cl)cc2)N2CCCN12 (centres undefined),–,–,–,?,–
COCCOc1ccc(C(F)(F)F)cc1NC(=O)c1ccccc1,–,–,–,–,–
CN(C)c1ccc(CNC(=O)CCc2ccc(S(=O)(=O)N3CCCCCC3)cc2)cc1,–,–,–,11µM,–
CC(=O)N1c2nc(C(C)C)nn2C2(CCCCC2)[C@@H]2CCCC[C@@H]21,–,–,·,–,·
O=C(CSc1n[nH]c(-c2ccccn2)n1)Nc1ccccc1F,–,?,–,11µM,–
COc1ccc(C(=O)NC(c2ccccc2Cl)c2cc(Cl)c3cccnc3c2O)cc1 (centres undefined),–,–,·,1.8µM,·
NC(=O)C1CCN(c2nc(-c3cccc4ccccc34)cs2)CC1,·,·,·,·,–
O=C1[C@H]2[C@@H](c3ccc(C(F)(F)F)cc3)N[C@]3(CCCN(Cc4ccc(F)cc4)C3=O)[C@H]2C(=O)N1Cc1ccccc1,–,?,–,8.9µM,·
Cc1cccc(CN2CCC(C(=O)Nc3cccc(-c4cccc(F)c4)c3)CC2)n1,–,?,–,10µM,–
CC1=CC(C)(C)NC(=S)N1c1ccc(C)c(C)c1,–,11µM,–,11µM,–
CC(C)c1cc(-c2cc(C(=O)NCc3ccccc3)on2)nc(NCC2CC2)n1,–,–,–,13µM,–
O=C(c1ccc2c(c1)OCCO2)N1CCN(Cc2c(F)cccc2Cl)CC1,–,–,–,?,–
CCOc1ccc(NC(=O)C2C(c3ccccc3)C2(Cl)Cl)cc1 (centres undefined),–,–,–,?,–
CCC12CN3CC(C)(CN(C1)C3c1c(C)n(C)c3ccccc13)C2=O (centres undefined),–,–,·,–,·
O=C(c1cc2ccccc2o1)N1CCN(C/C=C/c2ccccc2)CC1,–,–,–,11µM,–
COc1ccc(-n2nc(C(=O)Nc3ccccc3OC)c3c4ccccc4n(C)c3c2=O)cc1Cl,–,–,·,–,·
Cc1ccc(C)c(N2CCN(C(=O)c3ccc4c(=O)n5c(nc4c3)CCCCC5)CC2)c1,–,–,–,1.8µM,–
CCOc1ccc(-c2[nH]ncc2Oc2ccccc2OC)c(O)c1,–,?,–,8.9µM,–
O=C(NCCCN1CCN(c2cccc(Cl)c2)CC1)c1sc2ncccc2c1-n1cccc1,–,–,·,?,·
CC1CCCCN1C(=O)C1CCN(c2nc(-c3ccccc3)nc3c2CCC3)CC1 (centres undefined),?,?,–,8.9µM,–
CCC1=Nc2cc(C(=O)NCc3ccco3)ccc2Sc2ccc(Cl)cc21,–,–,–,?,–
SMILES,PTHR1 ag,GLP1R cytotox,GLP1R ag,GLP-1R inv ag,TSHR antagonist
O=[N+]([O-])c1ccc(Oc2ccc(N=C=S)cc2)cc1,·,·,–,·,·
Cc1ccc(-n2ncc3c(N4CCCCC4)ncnc32)cc1Cl,–,–,·,0.794µM,·
Cc1ccc(NC(=O)/C(C#N)=C/c2ccccc2Cl)cc1C,–,–,·,–,·
CCN(CC)CCCNc1ncnc2scc(-c3ccc(F)cc3)c12,–,–,–,7.08µM,–
COc1cc(CNCCO)cc(Br)c1OCc1ccccc1Cl,–,?,–,6.3µM,–
CCC(=O)N(Cc1cc2cc(C)c(C)cc2[nH]c1=O)C1CCCCC1,–,–,–,10µM,–
CCOC(=O)c1c(-c2ccc(C)cc2)csc1NC(=O)c1cc(=O)c2cc(C)cc(C)c2o1,–,–,·,–,·
Cc1cc(OCC(=O)Nc2cc(-c3nc4ccccc4[nH]3)ccc2C)ccc1Cl,–,–,·,–,·
CCn1cc(CN2CCCC(C(=O)c3ccc(-c4ccccc4)cc3)C2)cn1 (centres undefined),–,–,–,8.91µM,–
Cc1ccc(NC(=O)CN(C)C(=O)c2ccc(NS(=O)(=O)c3cccc([N+](=O)[O-])c3)cc2)cc1,–,–,–,–,·
CC(C(=O)NCc1ccc(Cl)cc1)n1ccc2cc(S(=O)(=O)N3CCCCCC3)ccc21 (centres undefined),–,–,·,?,·
CCOC(=O)C1CCCN(C(=O)c2[nH]c3ccccc3c2Sc2ccc(Cl)cc2)C1 (centres undefined),–,?,·,11.2µM,·
O=C(Cc1cccc2ccccc12)NC(NC(=S)Nc1ccccc1Cl)C(Cl)(Cl)Cl (centres undefined),–,–,–,4.5µM,–
CCCCCCCCC[n+]1cccc2c3ccccc3ccc21,–,?,–,10µM,–
COc1cc(OC)cc(-c2c(-c3ccc(F)cc3)c3cc(-c4cccc5[nH]ccc45)ccc3n2C)c1,–,–,–,5.62µM,–
Cc1cccc(OCCn2c(-c3ccc(Cl)cc3)nc3ccccc3c2=O)c1C,–,–,·,–,·
Oc1ccc(NCc2ccccc2OCc2ccccc2F)cc1,–,?,11.2µM,–,–
O=C(NCc1ccccc1)c1sc(=S)n2c1[nH]c(=O)c1ccccc12,–,–,–,–,-78.7
COc1cc(CCC(=O)NCc2ccc3c(c2)CCN3C(=O)c2cccc(C)c2)cc(OC)c1OC,?,–,·,–,·
Cc1ccc(S(=O)(=O)N2CCCCC2)cc1C(=O)Nc1ccc(N2CCOCC2)cc1,–,–,–,–,–
O=C1CN(S(=O)(=O)c2cc(C(=O)O)ccc2Cl)c2ccccc2N1,–,–,–,–,-76
CNc1nc(SCc2ccc(C)cc2)nc2c1CCCC2,–,–,–,?,–
CCOc1cc(CNCc2ccncc2)cc(Br)c1OCc1ccc(F)cc1,–,–,–,10µM,–
Cc1ccc2c(c1)N(C(=O)N1CCC(C(=O)NCc3ccco3)CC1)CC(C)O2 (centres undefined),–,–,·,–,·
c1coc(CNc2nc(N3CCCCC3)nc3ccccc23)c1,–,?,–,?,–
O=C(Nc1ccc(F)c(F)c1)c1ccc(F)c(S(=O)(=O)N2CCC3(CC2)OCCO3)c1,–,–,–,3.55µM,–
CCN(CCO)CCCC(C)Nc1ccnc2cc(Cl)ccc12 (centres undefined),·,·,–,·,·
COc1ccc(Oc2ccccc2/C=N/O)cc1,–,–,–,1µM,–
